Source: PubChem BioAssay AID624037 (The Scripps Research Institute Molecular Screening Center, 2012)
The campaign covered roughly 360,000 compounds. About 700 (0.19%) were called active. The list comes from a sample in which actives are over-represented; it also holds similar structures and randomly drawn compounds. A number with no mark means an inactive call.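 The calls were made as follows: active = activation above the run's mean over test compounds plus 3 SD (cut at about 23% in these data); inactive = the rest.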

Molecular target: Muscarinic acetylcholine receptor M5 (Homo sapiens) (UniProt P08912)
Experiment: CHRM5 activators raising intracellular calcium – CHO-K1 cells, Fluo-8 calcium fluorescence, primary screen (AID 624037);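 also: signal is peak over basal fluorescence ratio across the kinetic read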
Conditions: CHO-K1 hM5 cells, at 3 µM, active compounds read high, 0% DMSO wells, 100% maximal acetylcholine response

Chain of Muscarinic acetylcholine receptor M5 (Homo sapiens) (P08912 whole entry, looked up): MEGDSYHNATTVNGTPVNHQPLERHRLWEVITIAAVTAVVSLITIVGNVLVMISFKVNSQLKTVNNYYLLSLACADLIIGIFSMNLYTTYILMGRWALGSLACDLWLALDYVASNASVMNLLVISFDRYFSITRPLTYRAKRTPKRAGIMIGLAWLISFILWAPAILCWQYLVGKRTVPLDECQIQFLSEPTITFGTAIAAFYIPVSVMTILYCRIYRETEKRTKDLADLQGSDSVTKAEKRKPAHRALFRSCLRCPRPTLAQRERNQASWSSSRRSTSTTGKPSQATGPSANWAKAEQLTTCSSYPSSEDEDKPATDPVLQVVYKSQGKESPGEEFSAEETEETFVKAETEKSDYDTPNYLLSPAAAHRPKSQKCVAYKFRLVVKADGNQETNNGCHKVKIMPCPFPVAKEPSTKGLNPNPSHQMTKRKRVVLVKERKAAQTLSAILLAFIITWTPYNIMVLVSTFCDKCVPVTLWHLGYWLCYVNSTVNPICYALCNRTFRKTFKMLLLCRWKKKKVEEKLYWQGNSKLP

Structure (SMILES) | activation
COC(=O)c1sc(N)c(C(=O)OC)c1COC(=O)CNS(=O)(=O)c1ccc(C)cc1 | 1.46%
CC(C)(C)N(Cc1ccccc1)C(=O)c1ccncc1 | -0.8%
COc1ccc(OC)c(CN2C(=O)CCC2(C)c2nnnn2Cc2ccccc2)c1 (stereo not given) | 2.06%
CCCCC(=O)Nc1ccc2c(c1)C(=O)NC2=O | -1.75%
Cc1ccccc1NC(=S)NC(=O)Cc1ccc(Cl)cc1 | 25.7% (active)
O=C(CN(C(=O)CCC(=O)Nc1nccs1)c1ccc(F)cc1)NCc1ccc2c(c1)OCO2 | -1.79%
Cc1nc(-c2ccc(Cl)cc2)sc1C1(C)CC(c2ccccc2F)=NO1 (stereo not given) | -0.32%
CCCCC[C@H]1CN(C2CCCCC2)C(=O)[C@@H]1CC(=O)NCc1ccc(OC)cc1 | -4.19%
Cc1cccc(C)c1NC(=O)CNC(=O)Cc1ccc(Br)cc1 | -2.94%
Cc1cc(NC(=O)Nc2ccccc2[N+](=O)[O-])no1 | -2.19%
CCCn1c(=O)c2c(C(F)(F)F)cc(-c3cccs3)nc2n(CCC)c1=O | -2.81%
CCOC(=O)CNc1nc2ccccc2n2c(C)nnc12 | 1.28%
COc1cccc(C(=O)NNC(=O)/C=C/c2ccccc2)c1 | -2.95%
Cc1csc(=O)n1CC(=O)OCC(=O)N(CC(C)C)c1c(N)n(Cc2ccccc2)c(=O)[nH]c1=O | 3.34%
CC(=O)C[C@@H]1OC[C@H](CO)N1S(=O)(=O)c1ccc(C)cc1 | 4.39%
O=C(Cn1cnc2c(OCc3ccccc3)ncnc21)NCc1nc2ccccc2[nH]1 | -0.16%
COc1ccc(Cl)cc1S(=O)(=O)N1CCC(O)(c2ccc(Cl)cc2)CC1 | -0.77%
Nc1ccc2c(c1)C(=Cc1cccnc1)c1ccccc1-2 | -7.37%
CCOc1ccc(NC(=O)CN(C)C(=O)COc2cccc(CC)c2)cc1OCC | -0.57%
O=C(CCS(=O)(=O)c1cccc2nonc12)NCCc1ccccc1Cl | -0.36%
CSCCC(NC(=O)COc1ccccc1)C(=O)N(C)CC(=O)Nc1ccc(C)cc1 (stereo not given) | 0.98%
CC12CN3CC(C)(CN(C1)C3c1ccc(Cl)cc1Cl)C2=O (stereo not given) | 0.42%
O=C1C(=O)N(c2ccccc2)c2ccccc21 | 15.5%
O=C(NC(=S)Nc1ccc(Cl)cc1Cl)C1CC1 | -3.08%
CC(C)C[C@H](NC(=O)NCCc1ccc(Cl)cc1)C(=O)O | -0.97%
